Measured potencies and affinities stand elsewhere. Records with an inconclusive call do not appear. Calls of active or inactive are those of the source. No rule for the calls is given here.
Experiment: general cell-killing toxicity readout – plate reader, dry powder samples, cytotoxicity control for PAX8 inhibitor project, dose response (AID 743021)
Details: cell line, non-specific cytotoxicity counter-screen; series mostly up to 35 µM
In the case of `C[C@@H]1CCCCO[C@H](CN(C)Cc2ccc(C(F)(F)F)cc2)[C@H](C)CN([C@H](C)CO)C(=O)c2cc(NS(=O)(=O)c3ccc(F)cc3)ccc2O1`, the outcome is reported as “inactive”.
In the case of `C[C@@H]1CN([C@H](C)CO)C(=O)c2cc(NC(=O)c3ccncc3)ccc2O[C@@H](C)CCCCO[C@H]1CN(C)Cc1ccc(C(F)(F)F)cc1`, the outcome is reported as “inactive”.
For `O=C(C[C@H]1CC[C@H]2[C@@H](COC[C@@H](O)CN2S(=O)(=O)c2ccccc2Cl)O1)N1CCC(Cc2ccccc2)CC1`, the outcome was “inactive”.
For `C[C@@H]1CN([C@@H](C)CO)C(=O)c2ccccc2-c2ccccc2CO[C@H]1CN(C)Cc1ccccc1C(F)(F)F`, the outcome was “inactive”.
In the case of `C[C@@H]1CN([C@@H](C)CO)S(=O)(=O)c2ccc(C#Cc3ccccc3F)cc2O[C@H]1CN(C)CC1CCOCC1`, the outcome is reported as “inactive”.
For `C[C@@H]1CN([C@@H](C)CO)C(=O)Cc2cc(NC(=O)Nc3ccc(C(F)(F)F)cc3)ccc2O[C@H]1CN(C)S(=O)(=O)c1ccc(F)cc1`, the outcome was “inactive”.
For `C[C@@H]1CCCCO[C@H](CN(C)C(=O)Nc2ccc(F)cc2)[C@@H](C)CN([C@@H](C)CO)C(=O)c2cc(NC(=O)Nc3ccc(C(F)(F)F)cc3)ccc2O1`, the outcome was “inactive”.
In the case of `C[C@@H]1CCCCO[C@@H](CN(C)Cc2ccc(C(F)(F)F)cc2)[C@H](C)CN([C@H](C)CO)C(=O)c2cc(NS(=O)(=O)c3ccc(Cl)cc3)ccc2O1`, the outcome is reported as “inactive”.
In the case of `C[C@@H]1CCCCO[C@@H](CN(C)C(=O)C2CCCCC2)[C@H](C)CN([C@H](C)CO)C(=O)c2cc(NC(=O)Nc3ccc(F)cc3)ccc2O1`, the outcome is reported as “inactive”.
For `C[C@H](CO)N1C[C@H](C)[C@H](CN(C)Cc2ccc(Cl)c(Cl)c2)Oc2c(NS(=O)(=O)c3ccc(Cl)cc3)cccc2C1=O`, the outcome was “inactive”.
With `C[C@@H]1CCCCO[C@@H](CN(C)Cc2ccc(Cl)c(Cl)c2)[C@H](C)CN([C@@H](C)CO)C(=O)c2cc(NC(=O)Cc3ccccc3)ccc2O1` the outcome was “inactive”.
With `C[C@H](CO)N1C[C@H](C)[C@H](CN(C)Cc2ccc3c(c2)OCO3)Oc2ccc(NC(=O)Nc3cccc4ccccc34)cc2C1=O` the outcome was “inactive”.
In the case of `COc1ccccc1-c1ccc2c(c1)[C@H]1[C@H](CCN1S(=O)(=O)c1ccccc1F)[C@H](CO)N2`, the outcome is reported as “inactive”.
In the case of `C[C@@H]1CN([C@H](C)CO)C(=O)c2cc(NC(=O)c3ccccc3)ccc2O[C@@H](C)CCCCO[C@H]1CN(C)Cc1ccc(C(F)(F)F)cc1`, the outcome is reported as “inactive”.
For `C[C@H]1CCCCO[C@@H](CN(C)C(=O)c2ccccc2)[C@@H](C)CN([C@@H](C)CO)C(=O)c2cc(NC(=O)Nc3ccc(C(F)(F)F)cc3)ccc2O1`, the outcome was “inactive”.
For `Cc1ccc(S(=O)(=O)N(C)C[C@H]2Oc3c(NC(=O)Nc4ccc(F)cc4)cccc3C(=O)N([C@@H](C)CO)C[C@H]2C)cc1`, the outcome was “inactive”.
With `O=S(=O)(c1ccc(F)cc1)N1C[C@H]2[C@@H](c3ccccc31)[C@H](CO)N2Cc1ccccc1Cl` the outcome was “inactive”.
In the case of `Cc1ccc(S(=O)(=O)N(C)C[C@H]2OCCCC[C@@H](C)Oc3ccc(NS(=O)(=O)c4ccc(F)cc4)cc3C(=O)N([C@@H](C)CO)C[C@H]2C)cc1`, the outcome is reported as “inactive”.
With `C[C@H](CO)N1C[C@H](C)[C@@H](CN(C)CC2CCCCC2)Oc2ccc(NC(=O)Nc3ccc4c(c3)OCO4)cc2CC1=O` the outcome was “inactive”.
In the case of `O=C(C[C@@H]1C[C@H]2c3cc(NC(=O)C4CCOCC4)ccc3O[C@H]2[C@H](CO)O1)NCc1ccc(Oc2ccccc2)cc1`, the outcome is reported as “inactive”.
With `C[C@H]1CCCCO[C@@H](CN(C)Cc2ccc(C(F)(F)F)cc2)[C@@H](C)CN([C@@H](C)CO)C(=O)c2cc(NS(=O)(=O)c3cccs3)ccc2O1` the outcome was “inactive”.
With `C[C@H](CO)N1C[C@H](C)[C@@H](CN(C)Cc2ccc(Cl)c(Cl)c2)OCCCC[C@H](C)Oc2ccc(NC(=O)Nc3ccc(C(F)(F)F)cc3)cc2C1=O` the outcome was “inactive”.
For `C[C@@H]1CCCCO[C@H](CN(C)C(=O)C2CCCCC2)[C@@H](C)CN([C@@H](C)CO)C(=O)c2cc(NC(=O)Nc3ccccc3)ccc2O1`, the outcome was “inactive”.
For `C[C@@H]1CN([C@H](C)CO)C(=O)Cc2cc(NC(=O)Nc3ccc(F)cc3)ccc2O[C@@H]1CN(C)Cc1ccc(Cl)c(Cl)c1`, the outcome was “inactive”.
In the case of `C[C@H]1CN([C@@H](C)CO)C(=O)CCCn2nncc2CO[C@@H]1CN(C)C(=O)Nc1ccc(-c2cccs2)cc1`, the outcome is reported as “inactive”.
For `C[C@@H]1CCCCO[C@H](CN(C)CC2CCCCC2)[C@H](C)CN([C@H](C)CO)C(=O)c2cc(NS(=O)(=O)c3ccc(Cl)cc3)ccc2O1`, the outcome was “inactive”.
In the case of `Cc1cccc(S(=O)(=O)N2CC[C@@H]3[C@H](CO)Nc4ccc(C5=CCCCC5)cc4[C@@H]32)c1`, the outcome is reported as “inactive”.
With `C[C@H]1CN([C@@H](C)CO)C(=O)c2c(c3ccccc3n2C)-c2ccccc2CO[C@@H]1CN(C)Cc1ccc(-c2ccccc2)cc1` the outcome was “inactive”.
With `C[C@@H]1CN([C@@H](C)CO)C(=O)c2c(c3ccccc3n2C)-c2ccccc2CO[C@H]1CN(C)C(=O)Nc1ccc2c(c1)OCO2` the outcome was “inactive”.
For `CN1c2ccc(C#Cc3cccnc3)cc2[C@@H]2[C@@H](CCN2C(=O)Cc2cccnc2)[C@@H]1CO`, the outcome was “inactive”.
With `C[C@@H]1CN([C@@H](C)CO)C(=O)c2cc(NS(=O)(=O)c3ccc(F)cc3)ccc2O[C@@H](C)CCCCO[C@H]1CN(C)Cc1ccc(C(F)(F)F)cc1` the outcome was “inactive”.
With `C[C@@H]1CN([C@@H](C)CO)C(=O)c2cc(NC(=O)Nc3ccc(C(F)(F)F)cc3)ccc2O[C@@H](C)CCCCO[C@H]1CN(C)Cc1ccc(Cl)c(Cl)c1` the outcome was “inactive”.
With `C[C@H](CO)N1C[C@H](C)[C@@H](CN(C)Cc2ccc(C(F)(F)F)cc2)Oc2ccc(NS(=O)(=O)c3ccc(F)cc3)cc2CC1=O` the outcome was “inactive”.
For `C[C@@H]1CCCCO[C@@H](CN(C)C(=O)C2CCCCC2)[C@H](C)CN([C@H](C)CO)C(=O)c2cc(NS(=O)(=O)c3ccc(Cl)cc3)ccc2O1`, the outcome was “inactive”.
For `COc1cccc(-c2ccc3c(c2)[C@@H]2[C@@H](CCN2C(=O)NC2CCCCC2)[C@H](CO)N3C)c1`, the outcome was “inactive”.
In the case of `C[C@@H]1CCCCO[C@@H](CN(C)Cc2ccccc2)[C@@H](C)CN([C@H](C)CO)C(=O)c2cc(NC(=O)Nc3ccc(C(F)(F)F)cc3)ccc2O1`, the outcome is reported as “inactive”.
In the case of `C[C@@H]1CN([C@H](C)CO)C(=O)Cc2cc(NC(=O)Nc3ccc(F)cc3)ccc2O[C@H]1CN(C)C(=O)Nc1ccc(C(F)(F)F)cc1`, the outcome is reported as “inactive”.
For `C[C@H](CO)N1C[C@H](C)[C@@H](CN(C)Cc2ccc(Oc3ccccc3)cc2)OCc2ccccc2-c2c(n(C)c3ccccc23)C1=O`, the outcome was “inactive”.
With `C[C@@H]1CCCCO[C@@H](CN(C)CC2CCCCC2)[C@@H](C)CN([C@@H](C)CO)C(=O)c2cc(NC(=O)Nc3ccc(C(F)(F)F)cc3)ccc2O1` the outcome was “inactive”.
With `C[C@H]1CCCCO[C@H](CN(C)S(=O)(=O)c2ccc(Cl)cc2)[C@@H](C)CN([C@@H](C)CO)C(=O)c2cc(NS(=O)(=O)c3ccc(Cl)cc3)ccc2O1` the outcome was “inactive”.

— PubChem BioAssay
